{"source": "the supplement of paper PMC10498489", "note": "Screen size: about 2,300 compounds; about 330 (14%) showed activity. Not all results are given here. A number with no mark means an inactive call.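 Rule for the calls: active = median modified Z-score above 1.96; inactive = 1.96 or below.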"}
{"test_system": "HepG2 Srxn1-GFP reporter cells (+30 nM CDDO-Me)", "assay": "Srxn1-GFP intensity median modified Z-score relative to plate median; higher = stronger NRF2 / oxidative stress reporter activation, active = hit call of the paper", "conditions": "10 µM; exposure time: 24h", "outline": "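The modified Z-score of GFP intensity was computed per plate, and the median over replicates is reported. HepG2 Srxn1-GFP BAC reporter cells in three replicate plates were treated for 24 h with compound at 10 μM plus an NRF2 activator at 30 nM (≤0.1% DMSO). Per-cell cytoplasmic GFP came from confocal images, excluding those with under 100 cells, and scaling used 1.4826 × median absolute deviation.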"}
{"smiles": "CC(=O)N=c1[nH]cc([N+](=O)[O-])s1", "note": "[euspeclibcmpd793]", "Srxn1-GFP intensity median modified Z-score": 0.152}
{"smiles": "CCC(=O)O[C@H]1[C@H](O[C@@H]2[C@@H](C)[C@H](O[C@H]3C[C@@](C)(OC)[C@@H](O)[C@H](C)O3)C(C)C(=O)O[C@H](CC)[C@@](C)(O)[C@H](O)C(C)C(=O)C(C)C[C@@]2(C)O)O[C@H](C)C[C@@H]1N(C)C", "note": "(some centres not stated) [euspeclibcmpd411]", "Srxn1-GFP intensity median modified Z-score": 0.128}
{"smiles": "CC(C)(S)C(N)C(=O)O", "note": "(stereo not drawn) [euspeclibcmpd968]", "Srxn1-GFP intensity median modified Z-score": 0.0726}
{"smiles": "CC(=O)OCC(=O)[C@@]1(O)CCC2C3CC=C4CC(=O)C=C[C@]4(C)[C@@]3(F)[C@@H](O)C[C@@]21C", "note": "(some centres not stated) [euspeclibcmpd2402]", "Srxn1-GFP intensity median modified Z-score": -0.201}
{"smiles": "Cn1c(SC2CCCCC2=O)nnc1-c1cccc(Br)c1", "note": "(configuration not stated)", "Srxn1-GFP intensity median modified Z-score": "4.66 (active)"}
{"smiles": "CN1CCC(c2c3ccccc3cc(=O)c3sccc23)CC1", "note": "[euspeclibcmpd331]", "Srxn1-GFP intensity median modified Z-score": 0.863}
{"smiles": "CC(=O)Oc1ccc(O)cc1", "note": "[euspeclibcmpd2324]", "Srxn1-GFP intensity median modified Z-score": "5.59 (active)"}
{"smiles": "CC(=O)NCCc1ccc(O)c(C2C(=O)C(=O)c3c(c(O)c4c(C(=O)O)c(C(=O)O)c(O)cc4c3O)C2=O)c1", "note": "(configuration not stated) [euspeclibcmpd1580]", "Srxn1-GFP intensity median modified Z-score": -0.208}
{"smiles": "CCC1C(=O)OC[C@@H]1Cc1cncn1C", "note": "(some centres not stated) [euspeclibcmpd2263]", "Srxn1-GFP intensity median modified Z-score": 0.439}
{"smiles": "Oc1c(Br)cc(Br)c2cccnc12", "note": "[euspeclibcmpd1032]", "Srxn1-GFP intensity median modified Z-score": "4.39 (active)"}
{"smiles": "O=C(O)CN(CCN(CC(=O)O)CC(=O)O)CCN(CC(=O)O)CC(=O)O", "note": "[euspeclibcmpd916]", "Srxn1-GFP intensity median modified Z-score": -0.735}
{"smiles": "O=C1/C(=C/c2cccs2)CSC/C1=C/c1cccs1", "Srxn1-GFP intensity median modified Z-score": "13.2 (active)"}
{"smiles": "CC(COc1ccccc1)N(CCCl)Cc1ccccc1", "note": "(configuration not stated) [euspeclibcmpd203]", "Srxn1-GFP intensity median modified Z-score": "3.84 (active)"}
{"smiles": "CCCCCCCCCCCCCCCC(=O)OCC(O)CO", "note": "(configuration not stated) [euspeclibcmpd1622]", "Srxn1-GFP intensity median modified Z-score": -0.224}
{"smiles": "Cn1nnnc1SC=C1CSC2C(NC(=O)C(OC=O)c3ccccc3)C(=O)N2C1C(=O)O", "note": "(configuration not stated) [euspeclibcmpd2340]", "Srxn1-GFP intensity median modified Z-score": 0.482}
{"smiles": "CC(=CC(=O)OCCCCCCCCC(=O)O)C[C@@H]1OC[C@H](C[C@@H]2O[C@H]2[C@@H](C)[C@H](C)O)[C@@H](O)[C@H]1O", "note": "[euspeclibcmpd851]", "Srxn1-GFP intensity median modified Z-score": 0.838}
{"smiles": "CCOC(=O)OC(C)OC(=O)C1N2C(=O)C(NC(=O)C(N)c3ccccc3)C2SC1(C)C", "note": "(configuration not stated) [euspeclibcmpd983]", "Srxn1-GFP intensity median modified Z-score": 0.627}
{"smiles": "NCCC(=O)NC(Cc1c[nH]cn1)C(=O)O", "note": "(stereo not drawn) [euspeclibcmpd1431]", "Srxn1-GFP intensity median modified Z-score": -0.178}
{"smiles": "CCc1c(C)cn(C(=O)NCCc2ccc(S(=O)(=O)NC(=O)N[C@H]3CC[C@H](C)CC3)cc2)c1O", "note": "[euspeclibcmpd697]", "Srxn1-GFP intensity median modified Z-score": -0.793}
{"smiles": "CC[C@@H]1OC(=O)C[C@@H](O)[C@H](C)[C@@H](O[C@@H]2O[C@H](C)[C@@H](O)[C@H](N(C)C)[C@H]2O)[C@@H](CCN2C[C@H](C)C[C@H](C)C2)CC(C)C(=O)/C=C/C(C)=C\\C1CO[C@@H]1O[C@H](C)[C@@H](O)[C@@H](OC)[C@H]1OC", "note": "(some centres not stated) [euspeclibcmpd704]", "Srxn1-GFP intensity median modified Z-score": 0.22}
{"smiles": "Cn1c(=O)c2c(ncn2CC2OCCO2)n(C)c1=O", "note": "[euspeclibcmpd483]", "Srxn1-GFP intensity median modified Z-score": -0.13}
{"smiles": "COc1ccc2c(c1)C(=O)/C(=C\\c1ccc(OC)c(O)c1)CO2", "Srxn1-GFP intensity median modified Z-score": "3.46 (active)"}
{"smiles": "COc1cc(C=CC(=O)O)ccc1O", "note": "[euspeclibcmpd1346]", "Srxn1-GFP intensity median modified Z-score": -0.142}
{"smiles": "COc1cc(Cc2c[nH]c(=N)[nH]c2=N)cc(OC)c1OC", "note": "[euspeclibcmpd310]", "Srxn1-GFP intensity median modified Z-score": 0.316}
{"smiles": "O=C(/C=C/c1ccccc1)c1ccc(O[C@@H]2O[C@H](CO)[C@@H](O)[C@H](O)[C@H]2O)cc1O", "note": "[euspeclibcmpd1690]", "Srxn1-GFP intensity median modified Z-score": -0.0185}
{"smiles": "CC(C)CC(N)C(=O)NC(C)C(=O)O", "note": "(configuration not stated) [euspeclibcmpd1745]", "Srxn1-GFP intensity median modified Z-score": 0.124}
{"smiles": "C[C@]12CCC3c4ccc(OS(=O)(=O)O)cc4CCC3C1CCC2=O", "note": "(some centres not stated) [euspeclibcmpd707]", "Srxn1-GFP intensity median modified Z-score": -0.429}
{"smiles": "C[C@@H]1CN(c2c(F)c(F)c3c(=O)c(C(=O)O)cn(C4CC4)c3c2F)C[C@H](C)N1", "note": "[euspeclibcmpd981]", "Srxn1-GFP intensity median modified Z-score": -0.465}
{"smiles": "O=C(O[C@@H]1Cc2c(O)cc(O)cc2OC1c1cc(=O)c(O)c2c(O)c(O)cc(C3Oc4cc(O)cc(O)c4C[C@H]3O)c2c1)c1cc(O)c(O)c(O)c1", "note": "(some centres not stated) [euspeclibcmpd1583]", "Srxn1-GFP intensity median modified Z-score": -0.77}
{"smiles": "CC(C)(CO)C(=O)C(O)NCCC(=O)NCCSSCCNC(=O)CCNC(=O)C(O)C(C)(C)CO", "note": "(configuration not stated) [euspeclibcmpd1231]", "Srxn1-GFP intensity median modified Z-score": -0.621}
{"smiles": "CC(O)CN1CCN(CC(=O)O)CCN(CC(=O)O)CCN(CC(=O)O)CC1", "note": "(configuration not stated) [euspeclibcmpd2179]", "Srxn1-GFP intensity median modified Z-score": -0.14}
{"smiles": "C=CCOC(Cn1ccnc1)c1ccc(Cl)cc1Cl", "note": "(configuration not stated) [euspeclibcmpd2390]", "Srxn1-GFP intensity median modified Z-score": "6.42 (active)"}
{"smiles": "O=C(O)CC(O)(CC(=O)O)C(=O)O", "note": "[euspeclibcmpd2462]", "Srxn1-GFP intensity median modified Z-score": 0.449}
{"smiles": "O=C(O)C=C(CC(=O)O)C(=O)O", "note": "[euspeclibcmpd1609]", "Srxn1-GFP intensity median modified Z-score": -0.206}
{"smiles": "O=C(O)CCCCC1SCC2NC(=O)NC21", "note": "(configuration not stated) [euspeclibcmpd513]", "Srxn1-GFP intensity median modified Z-score": -0.118}
{"smiles": "C[n+]1cccc(C(=O)O)c1", "note": "[euspeclibcmpd1706]", "Srxn1-GFP intensity median modified Z-score": -0.33}
{"smiles": "CC1(C)O[C@H]2CC(=O)OC[C@]23[C@H]2CC[C@@]4(C)[C@H](c5ccoc5)OC(=O)C5O[C@]54[C@]2(C)C(=O)C[C@@H]13", "note": "(some centres not stated) [euspeclibcmpd1497]", "Srxn1-GFP intensity median modified Z-score": 0.563}
{"smiles": "CC1CCN(CCCC(=O)c2ccc(F)cc2)CC1", "note": "[euspeclibcmpd1905]", "Srxn1-GFP intensity median modified Z-score": 1.19}
{"smiles": "CC(=O)OC=C1CSC2C(NC(=O)Cc3cccs3)C(=O)N2C1C(=O)O", "note": "(configuration not stated) [euspeclibcmpd2267]", "Srxn1-GFP intensity median modified Z-score": 0.967}
{"smiles": "O=C(O)CC(O)(CC(=O)O)C(=O)O", "note": "[euspeclibcmpd2464]", "Srxn1-GFP intensity median modified Z-score": -0.363}
{"smiles": "COc1ccc(C(=O)/C=C/c2cccc(Cl)c2)cc1", "Srxn1-GFP intensity median modified Z-score": 0.75}
{"smiles": "CCCc1cc(C(N)=S)ccn1", "note": "[euspeclibcmpd1165]", "Srxn1-GFP intensity median modified Z-score": -0.267}
{"smiles": "O=C(O)c1ccccc1", "note": "[euspeclibcmpd2047]", "Srxn1-GFP intensity median modified Z-score": 0.122}
{"smiles": "CC(=O)OCC(=O)[C@@]1(O)CCC2C3CC=C4CC(=O)CC[C@]4(C)C3C(=O)C[C@@]21C", "note": "(some centres not stated) [euspeclibcmpd74]", "Srxn1-GFP intensity median modified Z-score": -0.793}
{"smiles": "C1CNCCN1", "note": "[euspeclibcmpd2044]", "Srxn1-GFP intensity median modified Z-score": "5.44 (active)"}
{"smiles": "N=c1[nH]c(=NC2CC2)c2ncn(C3C=C[C@@H](CO)C3)c2[nH]1", "note": "(some centres not stated) [euspeclibcmpd479]", "Srxn1-GFP intensity median modified Z-score": -0.254}
{"smiles": "CN1CCC[C@H]1c1cccnc1", "note": "[euspeclibcmpd957]", "Srxn1-GFP intensity median modified Z-score": "8.21 (active)"}
{"smiles": "CC(C)=CCC/C(C)=C/CO", "note": "[euspeclibcmpd1453]", "Srxn1-GFP intensity median modified Z-score": "2.94 (active)"}
{"smiles": "COc1ccccc1O", "note": "[euspeclibcmpd1265]", "Srxn1-GFP intensity median modified Z-score": -0.0107}
{"smiles": "C[C@H]1CC2C3CC=C4CC(=O)C=C[C@]4(C)[C@@]3(F)[C@@H](O)C[C@]2(C)[C@@]1(O)C(=O)COP(=O)(O)O", "note": "(some centres not stated) [euspeclibcmpd2288]", "Srxn1-GFP intensity median modified Z-score": -0.294}
{"smiles": "N=c1[nH]c(=O)c2c([nH]1)=NCC(CNc1ccc(C(=O)N[C@H](CCC(=O)O)C(=O)O)cc1)N=2", "note": "(some centres not stated) [euspeclibcmpd1474]", "Srxn1-GFP intensity median modified Z-score": 0.016}
{"smiles": "CC[C@@]1(O)CC(=O)c2c(cc3c(O)c4c(O)ccc(O)c4c(O)c3c2O)C1C(=O)OC", "note": "(some centres not stated) [euspeclibcmpd1470]", "Srxn1-GFP intensity median modified Z-score": "70.7 (active)"}
{"smiles": "Cn1c(O)cc(-c2ccccc2)c1O", "note": "[euspeclibcmpd796]", "Srxn1-GFP intensity median modified Z-score": -0.502}
{"smiles": "O=C(OCC(=O)N1CCCC1)c1sc2cc(Cl)cc(Cl)c2c1Cl", "Srxn1-GFP intensity median modified Z-score": 0.374}
{"smiles": "CC(c1ncncc1F)[C@](O)(Cn1cncn1)c1ccc(F)cc1F", "note": "(some centres not stated) [euspeclibcmpd477]", "Srxn1-GFP intensity median modified Z-score": -0.000648}
{"smiles": "CCCC[C@@H](CC)COC(=O)C(C#N)=C(c1ccccc1)c1ccccc1", "note": "[euspeclibcmpd936]", "Srxn1-GFP intensity median modified Z-score": 0.649}
{"smiles": "CC(=O)Oc1c(C)cccc1C(=O)O", "note": "[euspeclibcmpd1264]", "Srxn1-GFP intensity median modified Z-score": -0.393}
{"smiles": "CC(=O)O[C@]1(C(C)=O)CCC2C3=CC(Cl)=C4CC(=O)CC[C@]4(C)C3CC[C@@]21C", "note": "(some centres not stated) [euspeclibcmpd746]", "Srxn1-GFP intensity median modified Z-score": -0.232}
{"smiles": "COc1cc(O)cc(OC)c1OC", "note": "[euspeclibcmpd1601]", "Srxn1-GFP intensity median modified Z-score": -0.369}
{"smiles": "CC1(C)NC(=O)N(c2ccc([N+](=O)[O-])c(C(F)(F)F)c2)C1=O", "note": "[euspeclibcmpd654]", "Srxn1-GFP intensity median modified Z-score": 0.519}
{"smiles": "Cc1ccc(O)cc1", "note": "[euspeclibcmpd76]", "Srxn1-GFP intensity median modified Z-score": -0.159}
{"smiles": "Clc1cnc(N/N=C/c2sc(N3CCCCC3)nc2-c2cccs2)c(Cl)c1", "Srxn1-GFP intensity median modified Z-score": 0.529}
